Reference: ChEMBL document CHEMBL3988442, “University of Dundee, Small-Polar-MMV Screening Library” (2021)
Screen size: about 48,000 compounds; about 13,000 (27%) showed an effect of 50% or more. The list shows a part of the results.

Tested on: Wolbachia pipientis
Test: Anti-Wolbachia Cell-Based Screen
Type: functional
Parameters: scale not given: in the data most compounds retested in dose-response had high values
Conditions: 5 µM

| SMILES | Percent Effect [%] |
| --- | --- |
| Cc1ccccc1N1CCCN(C(=O)CN2C(=O)OC[C@@H]2C(C)C)CC1 | 17.78 |
| Cc1nn(C)c(Cl)c1CNCc1ccc(OCC(N)=O)cc1 | 6.399 |
| COc1ccc2[nH]nc(CN3CCC(C(=O)N4CCCCC4)CC3)c2c1 | -39.46 |
| CCCc1nc(N2Cc3cnn(Cc4ccc(F)cc4)c3C2)no1 | 5.743 |
| Cc1cc(NC(=O)N2CCOCC2)nn1-c1ccccc1Cl | -5.01 |
| Cn1cnnc1C1CCCN(C(=O)NCCc2ccccc2F)C1 (stereo unspecified) | -7.484 |
| O=C(O)C(F)(F)F.O=C([C@H]1C[C@H]2OCC[C@H]2N(Cc2ccoc2)C1)N1CCCO1 | 7.487 |
| Cc1cccc(C(C(=O)N2CC(c3cccnc3)C2)N(C)C)c1 (stereo unspecified) | -9.21 |
| CC(C)N(C)CCNC(=O)N(C)CC1CCOCC1 | -11.44 |
| O=C(O)C(F)(F)F.O=S(=O)(c1cccs1)N1CCCn2nnc(CN3CCCCC3)c2C1 | -14.53 |
| COc1cc(C)nc(N2CCN(Cc3nccn3C)CC2)n1 | 16.21 |
| Cn1cc(Br)cc(NC(=O)CC2CCC2)c1=O | 5.375 |
| O=C(c1ccc(F)c(F)c1)N1CCCC(Nc2ccc(F)cc2)C1 (stereo unspecified) | -4.983 |
| CC(C)(NCC(=O)NCCC#N)c1ccc2c(c1)OCCO2 | 4.777 |
| CSC(C)(C)CNC(=O)NC1CCN(C)CC1 | -3.442 |
| CC[C@H](C)[C@H](NC(=O)c1ccccc1-n1cnnn1)C(=O)OC | 39.09 |
| Cc1cccc(NC(=O)NCCCn2nc3ccccn3c2=O)c1C | -5.568 |
| Cc1nn(C)c(N(C)C)c1CNCc1cccnc1N1CCOCC1 | 75.62 |
| Cc1cnn(CCCNC(=O)C2CCCCN2Cc2ccncc2)c1 (stereo unspecified) | -11.5 |
| COc1c(CNC2CCCN(c3ncccn3)C2)c(C(C)C)nn1C (stereo unspecified) | 105 |
| Cc1ncc(C(=O)NCCNc2ncnc3sccc23)s1 | -47.31 |
| CCC1c2ccsc2CCN1C(=O)NCCNc1ncccn1 (stereo unspecified) | 9.072 |

| SMILES | Percent Effect [%] |
| --- | --- |
| CCOCC1CC2(CCN(Cc3ccccn3)CC2)CO1 (stereo unspecified) | -6.984 |
| CC(C)(C)C(=O)N1CCCc2c(cnn2-c2ccccc2)C1 | 70.74 |
| CN(C)C(=O)c1cccc(NC(=O)N2CCCC(C(F)(F)F)C2)c1 (stereo unspecified) | 13.97 |
| CC(C)N(C)Cc1cnc2n1CCN(C(=O)Cc1ccccn1)C2.O=C(O)C(F)(F)F.O=C(O)C(F)(F)F | 116.4 |
| CC(C)Nc1nc2c(c(N(C)C)n1)CCN(C(=O)c1cc[nH]n1)CC2 | -2.807 |
| CN(Cc1cc(Cl)cc2cccnc12)CC1CCN(CCO)CC1 | -4.482 |
| O=C(Nc1cc(Cl)ccn1)c1nc(N2CCCC2)ncc1Cl | -15.57 |
| CCOCCN1CCN(CC(=O)NC2(C#N)CCCC2)CC1C (stereo unspecified) | 0.8038 |
| Cc1cc2nc(-c3cn(C4CCNCC4)nn3)[nH]c2cc1C | -3.563 |
| Cc1cc(N(C)C)nc(C2COCCN2Cc2cscn2)n1 (stereo unspecified) | 100.1 |
| CCC(C)NC(=O)Cn1ccc2c(C)nn(CC)c2c1=O (stereo unspecified) | 121.4 |
| CCCS(=O)(=O)N1C[C@H]2OC(=O)N(CCc3cccc(Cl)c3)[C@H]2C1 | -3.172 |
| CN1CCCC1CCn1ccnc1-c1ccc2ccccc2n1 (stereo unspecified) | -11.7 |
| COc1ccc(CC(=O)N2CC[C@@]3(O)CCNC[C@H]3C2)c(OC)c1 | -12.62 |
| O=C(NC1(C(=O)O)CCCCC1)C1Cc2ccccc2O1 (stereo unspecified) | 26.74 |
| COc1ccccc1C1(CNc2nnc(C)c(C)c2C#N)CCCC1 | -5.07 |
| COc1cccc2c1OCC(CNC(=O)Cc1c(C)nc(N)nc1C)C2 (stereo unspecified) | -7.382 |
| COc1cccc2c1OCC(C(=O)N1CCN(S(=O)(=O)N(C)C)CC1)C2 (stereo unspecified) | -34.53 |
| CN1CCN(c2ncccn2)CC(C(=O)N(C)C)C1 (stereo unspecified) | 92.05 |
| Cc1cc(C2CCNCC2)nc(-c2ccsc2)n1.Cl | 168.5 |
| Cc1cc(N2CCN(C(=O)[C@@H]3C[C@@H]4C=C[C@H]3C4)CC2)nc2ccccc12 | 54.26 |
| CN(CC(=O)NCC(F)(F)F)C(=O)c1ccc(C(=O)OC(C)(C)C)cc1 | 91.82 |

| SMILES | Percent Effect [%] |
| --- | --- |
| COCc1c(C(=O)O)nnn1Cc1cccc(C(F)(F)F)c1 | 8.575 |
| COCC1CCCN(C(=O)c2ccccc2NCc2cccnc2)C1 (stereo unspecified) | 97.72 |
| O=C1CC(c2cccs2)Cc2[nH]c(=O)ccc21 (stereo unspecified) | 3.972 |
| CN(C)CCN1C[C@@H]2OCCN(Cc3cnn(C)c3)[C@@H]2C1 | -15.62 |
| O=C(NCc1ccccc1F)Nc1ccn(CCN2CCOCC2)n1 | -47.91 |
| CO[C@@H]1CO[C@@]2(CCN(C(=O)COc3ccccc3C)C2)C1 | -3.612 |
| O=C(O)C(F)(F)F.O=C(O)C(F)(F)F.O=C(O)C(F)(F)F.c1cnc(N2CCN(C3CCC[C@@H]4CN(CC5CC5)C[C@H]34)CC2)nc1 (stereo partly specified) | -9.573 |
| Cc1ccc(-c2ccnc(N3CCC4(CCO4)CC3)n2)c(C)n1 | 1.011 |
| Cc1cnc(C(=O)N2C[C@H]3CN(Cc4nccs4)C[C@H]3C2)cn1 | 103.8 |
| CCC(NC(=O)Nc1ccc(OC)c(C)c1)c1ccncc1 (stereo unspecified) | -4.572 |
| CCC(=O)N1CCC2(CC1)CC(NC(=O)N(C)C)c1cc(C)ccc12 (stereo unspecified) | 98.52 |
| O=C(CN1C(=O)c2ccccc2C1=O)N1CCOC2(CCOCC2)C1 | -3.799 |
| CN1CCN(Cc2cnc3n2CCN(Cc2cccnc2)CC3)CC1.O=C(O)C(F)(F)F.O=C(O)C(F)(F)F.O=C(O)C(F)(F)F | 102.7 |
| Cn1cnc2c1CCN(CCOc1ccc3c(c1)CCC(=O)N3)C2 | -6.768 |
| Cc1noc(OCc2ccc(C#N)cc2)n1 | 3.288 |
| Cc1nccn1CC1CCCN(C(=O)c2cnn(C)c2)C1 (stereo unspecified) | 93.77 |
| CNc1nc(C(=O)N2CCCn3nc(C(=O)N4CCCC4)cc3C2)cs1 | 132.4 |
| CC(NC(=O)CCC1CCCCC1)c1nnc2n1CCC2 (stereo unspecified) | 97.89 |
| Cc1ncsc1C(=O)N1CCN(Cc2ccccc2)CC1C (stereo unspecified) | 4.154 |
| COC(C)c1noc(CN(C)c2ncc(Br)cn2)n1 (stereo unspecified) | 13.56 |
| CC(C)c1cccc(-n2cc(O)c(C(N)=O)n2)c1 | -1.55 |
| CC(C)c1ccc(CN2CCN(C(=O)c3cc(C4CC4)[nH]n3)CC2)cc1 | 100.6 |
